Measured values from the supplement of paper PMC10338343.
± gives the standard deviation. In all, about 6,600 sequences were measured (“pre-steady-state target cleavage rate”: median about 0.07, highest 2% from about 0.72 on). This excerpt belongs to a sample that is enriched for the highest values.

Tested on: MIWI (PIWIL1) piRISC loaded with Kctd7 piRNA (30 nt)
Assay: pre-steady-state target cleavage rate (min^-1); MIWI and MILI are mouse PIWI proteins and EfPiwi is from a freshwater sponge; tags in brackets are library labels; higher = faster piRNA-guided slicing of the target
Conditions: guide: Kctd7 piRNA 5'p-UGUUAAUCUCUCAGAGAAGGUGACAGUGAU; auxiliary factor: 500 nM mouse GTSF1
Protocol: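 Cleave-'n-Seq: a library of target RNAs (target site embedded in constant flanks, ACAGCATTCCGCGTTAGTGATATCCG... 5' flank; DNA-blocked outside the site) at 0.1 nM was incubated with 1 nM active mouse MILI or MIWI piRISC (synthetic 5'-monophosphorylated piRNA guide) with or without 500 nM mouse GTSF1 at 33 °C for 1 min to 16 h. Uncleaved targets were sequenced and normalised to non-target controls, and the pooled three trials were fitted to a burst-and-steady-state model to give the pre-steady-state cleavage rate (min^-1; k3 is constrained to at most 1e-4). Sequence is the target site only; target names encode pairing extent (gX:gY) and contiguous / 1-mismatch / 2-mismatch / bulge geometry. Fits with R² ≤ 0 are excluded.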

Sequence | pre-steady-state target cleavage rate
AUCACUGGCACCUUCUCUGAGAGAUUAACA | 0.724 ± 0.17
UAGACCUGUCACCUUCUCUGAGAGAUUAACA | 0.652 ± 0.043
UACACUGUCACCUUCACUGUGAGAUUAACA | 0.116 ± 0.015
UAGACUGUCAACCUUCUCUGAGAGAUUAACA | 0.282 ± 0.023
UAGUGACUCACCUUCUCUGAGAGAUUAAGA | 0.194 ± 0.031
UUCUCUGUCAGCUUCUCUGAGAGAUUAACA | 0.586 ± 0.028
UACACUGUCACCUUCUCUGAGUGAUUUACA | 0.0176 ± 0.0081
UAGUGUGUCACCAUCUCUGACAGAUUAACA | 0.222 ± 0.021
UUCCCUGUCACCUUCUCUGAGAGAUUAACA | 0.502 ± 0.037
AUGACUGUCAGCUUCUCUGAGAGAUUAACA | 0.721 ± 0.046
UAGUGACAGCCCUUCUCUGAGAGAUUAACA | 0.184 ± 0.019
UAGUGACAGACCUUACUCUGAGAGAUUAACA | 0.0198 ± 0.0041
AUCACUGACACCUUCUCUGAGAGUUUAACA | 0.644 ± 0.16
AUCACUGUCACCGUUCUCUGAGAGAUUAACA | 0.774 ± 0.052
UAGAGACUCACCUUCUCUGAGAGAUUAUGA | 0.0764 ± 0.014
UACACUGUACACCUUCUCUGAGAGAUUAACA | 0.623 ± 0.03
UAGUGACAGUCCUUCCUCUGAGAGAUUAACA | 0.27 ± 0.027
UACACUGUCACGAACUCUGAGAGAUUAACA | 0.131 ± 0.019
UAGACUGUGACCUUCUCUGAGAGAUUAUCA | 0.246 ± 0.033
UAGUCUCUCACCUUCUCUGUGAGAUUAACA | 0.2 ± 0.015
UAGACUGUCAUCUUCUCUGAGAGAUUAACA | 0.848 ± 0.051
AUCACUGUCACUUUCUCUGAGAGAUUAACA | 0.794 ± 0.04
UCCACUGUCACCUUCUCUGAGAGAUUAACA | 0.68 ± 0.028
UUCAGUGUCACCAUCUCUGAGAGAUUAACA | 0.585 ± 0.037

Sequence | pre-steady-state target cleavage rate
UUCACUGUCACCUUUUCUGAGAGAUUAACA | 0.679 ± 0.028
UACACUGUCACCUUCUCUGAGGGAUUAACA | 0.611 ± 0.033
UAGUGACAGACCUUCUCUGAGAGAUAUACA | 0.0324 ± 0.0083
UUCACUGUCACCUUCUCUGAGAGAAUUAACA | 0.641 ± 0.098
AUCACUGUCACCAUCUCUGAGAGAUUAAGA | 0.184 ± 0.032
AUCACUGUCACCUUGCUCUGAGAGAUUAACA | 1.1 ± 0.18
UACGACUGUCACCUUCUCUGAGAGAUUAACA | 0.746 ± 0.07
UUCACUCAGACCUUCUCUGAGAGAUUAUGA | 0.0052 ± 0.0036
AUCACCUGUCACCUUCUCUGAGAGAUUAACA | 0.742 ± 0.05
UAGUGACUCCACCUUCUCUGAGAGAUUAACA | 0.415 ± 0.04
UACACUCUCACCAUCUCUGAGAGAUUAACA | 0.406 ± 0.028
AUCACUGUCACCGUCUCUGAGAGAUUAACA | 0.608 ± 0.038
UAGACUGUCACCGUUCUCUGAGAGAUUAACA | 0.625 ± 0.041
UACACUGUCACCUUCACUGAGAGAUUUUGA | 0.302 ± 0.099
UUCACUGUCUACCUUCUCUGAGAGAUUAACA | 0.208 ± 0.022
AUCACUGUCACCUAGUCUGAGAGAUUUUGA | 0.0964 ± 0.023
UAGUGACUGACCUUCUCUGAGAGAUUAUGA | 0.00985 ± 0.0048
AUCCACUGUCACCUUCUCUGAGAGAUUAACA | 0.712 ± 0.046
UUCACUGUCUCCUUCACUGAGAGAUUAACA | 0.393 ± 0.032
UACACUGUCACCUGCUCUGAGAGAUUAACA | 0.571 ± 0.03
ACCACUGUCACCUUCUCUGAGAGAUUAACA | 0.715 ± 0.039
UUCACUGGUCACCUUCUCUGAGAGAUUAACA | 0.652 ± 0.034
UAGUGACAGUCCUUCUCUGAGACAUUAACA | 0.0121 ± 0.0033
AUCAAUGUCACCUUCUCUGAGAGAUUAACA | 0.672 ± 0.03

Sequence | pre-steady-state target cleavage rate
UACUCUGUCACCUUCUCUGAGAGUUUAACA | 0.781 ± 0.098
UAGACUGUCAGCUUCUCUGAGAGUUUAACA | 0.0686 ± 0.011
UAGACAGUCACCAUCUCUGAGAGAUUAACA | 0.68 ± 0.042
UAGUGACUCACCUUCUCUGUGACAUUAACA | 0.0765 ± 0.0076
UUCACUUGUCACCUUCUCUGAGAGAUUAACA | 0.63 ± 0.09
UUCCUGUCACCUUCUCUGAGAGAUUAACA | 0.633 ± 0.037
UUCACUGUCACUUUCUCUGAGAGAUUAACA | 0.691 ± 0.026
UAGUGAGUCACCUUGCUCUGAGAGAUUAACA | 0.332 ± 0.07
UUACACUGUCACCUUCUCUGAGAGAUUAACA | 0.769 ± 0.044
AUCACUGUCACCUUUUCUGAGAGAUUAACA | 0.748 ± 0.029
UAGACUCUCACCUUCUCUGAGAGAUUAACA | 0.431 ± 0.029
AUCAGACUCACCUUCUCUGAGAGAUUAAGA | 0.159 ± 0.028
UAGUGACACACCUUCUCAGAGUGAUUAACA | 0.00558 ± 0.0037
UACACUCAGACCUUCUCUGAGAGAUUAAGA | 0.0222 ± 0.0091
UAGACUGUCUGGUUCUCUGAGAGAUUAUGA | < 0.0001
UUCAGCUGUCACCUUCUCUGAGAGAUUAACA | 0.681 ± 0.037
UAGUGAGUCACCUUCUGUGAGAGAUUUUGA | 0.012 ± 0.0055
AUCAGCUGUCACCUUCUCUGAGAGAUUAACA | 0.792 ± 0.043
AUCACCGUCACCUUCUCUGAGAGAUUAACA | 0.67 ± 0.026
AUGACUGUCACCUUCUCUGAGAGAUUAAGA | 0.205 ± 0.028
UAGACUGUCACCAUCUCUGUGAGAUUAACA | 0.155 ± 0.013
UAGUCUUUCACCUUCUCUGAGAGAUUAACA | 0.265 ± 0.015
UAGUCUGUCACCAUCUCUGAGAGAUUAAGA | 0.0769 ± 0.013
UUGACUGUCACCAUCUCUGAGAGAUUAACA | 0.756 ± 0.044
